A selection: hits, their analogues and other compounds. The true share with any hit is near 2.9%.
Shn3 3UTR inh: reduction of Shn3 3'UTR firefly luciferase signal, primary screen, Schnurri-3 inhibitor project, cell-based, Clone20 osteoblasts, set 2; Clone20 osteoblast Shn3 3'UTR firefly luciferase, 24 h; inhibition, % at 12.5 µM; 360,000 compounds, 0.52% hits;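 active = mean inhibition of at least 75% with every replicate also reaching 75%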;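 note: 0% = median of neutral control wells and 100% = pilot-screen positive control compound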
KKLEB tox: cytotoxicity in KKLEB CF airway cells, primary screen, cytotoxicity control for CF NF-kB inhibitor project, cell-based, uHTS, fluorescence assay plates; 360,000 compounds, 0.36% hits; KKLEB CF airway cells viability, ATPlite luminescence, overnight; active compounds read low; cells stimulated with P. aeruginosa culture filtrate; activity change (cytotoxicity), % at 5 µM;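 active = corrected activity change at or below -50% at 5 µM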
CF NFkB block: inhibitors of PAF-induced NF-kB signaling, primary screen, cell-based, GFP fluorescence, uHTS. KKLEB NF-kB-GFP reporter, GFP fluorescence overnight. 360,000 compounds, 0.86% hits. inhibition, % at 5 µM. AID 588850, 2011;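 active = at least 50% inhibition at 5 µM, scaled per plate between neutral and stimulator controls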;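 note: PAF is a Pseudomonas aeruginosa culture filtrate used as stimulus; plate controls were PAF-stimulated DMSO wells for no effect and unstimulated DMSO wells for full effect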
Peg3 prom inh: Peg3 promoter-driven luciferase inhibitors, primary screen, cell-based, HeLa, luciferase luminescence; HeLa PEG-Prom luciferase reporter, overnight; inhibition, % at 20 µM; 360,000 compounds, 1.7% hits; AID 588405, 2011;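 active = inhibition of at least 50% at 20 µM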
LMP1 NFkB inh: EBV LMP1-driven NF-kappaB luciferase reporter inhibitors, primary screen, cell-based, luminescence, single point; LMP1-induced NF-kappaB luciferase reporter cells; inhibition, % at 12.5 µM; 350,000 compounds, 0.69% hits; in the data active = inhibition above about 41%;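 note: 0% = neutral control wells and 100% = reference inhibitor control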
MITF TRPM1 inh: inhibitors of MITF-dependent TRPM1 promoter reporter, primary screen, cell-based, SK-MEL-5, single point, luciferase. SK-MEL-5 TRPM1 promoter luciferase, 24 h. inhibition, % at 12.5 µM. 330,000 compounds, 0.83% hits. AID 488899, 2010;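 active = mean inhibition across replicates of 60% or more, whatever share of single replicates reaches that level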
Active calls of the source: *; · = no result shown; ! = not confirmed by another sample.

SMILES	Shn3 3UTR inh	KKLEB tox	CF NFkB block	Peg3 prom inh	LMP1 NFkB inh	MITF TRPM1 inh
C=C(CN(C)C)C(=O)c1ccc(OC2OC(COC(C)=O)C(OC(C)=O)C(OC(C)=O)C2OC(C)=O)cc1 (centres undefined)	98*	-28	60*	100*	-6	115*
O=[N+]([O-])c1ccc(C=Nc2ccc(Cl)c([N+](=O)[O-])c2)s1	80	-8	25	81*	-49	71*
NCC(c1ccc(Cl)cc1Cl)c1c[nH]c2ccccc12 (centres undefined)	-1	-16	21	96*	1	17
CCN(CC)S(=O)(=O)c1ccc(N=NC2=C(O)CC(C)(C)CC2=O)cc1	10	17	-5	5	0	6
CCN(CC)c1ccc(/C=C2\SC(=O)N(C(C)C)C2=O)o1	97*	13	-19	89*	·	·
O=C(Nc1cccc(O)c1)C(Cc1ccccc1)N1C(=O)c2cccc3cccc(c23)C1=O (centres undefined)	-5	-22	24	66*	-7	-6
CC1CCCN(S(=O)(=O)c2cc(C(=O)NCCc3ccc(S(N)(=O)=O)cc3)ccc2Cl)C1 (centres undefined)	32	-19	16	20	7	20
CCCCCCCCCCCCCCCC[N+](C)(C)CC	93*	19	83*	102*	2	39
COc1ccc(Cl)cc1C(Nc1cccnc1)c1ccc2cccnc2c1O (centres undefined)	78	-44	11	35	9	29
Cc1cc(/C=C2\Sc3ccccc3N2C)cc(C)[n+]1CC1CCCO1 (centres undefined)	89*	-29	-4	70*	19	74*
O=C(N/N=C/c1sc(N2CCOCC2)nc1-c1ccccc1)c1ccc(O)cc1	-1	4	-14	4	-4	-8
O=S(=O)(CCNCc1ccco1)NC1CCCCC1	-7	11	-11	-5	7	-5
CCCN1CCC(NCc2cn(C)nc2-c2ccc(Oc3ccccc3)cc2)CC1	-7	0	1	17	-39	86*
COCCNC(=O)NC12CC3(C)CC(C)(CC(C)(C3)C1)C2	-10	0	8	6	57*	10
COc1ccc(-c2oc(=O)c3cc(OC)c(OC)cc3c2-c2ccc3c(c2)OCO3)cc1	-8	9	-15	-98	3	-15
Cc1ccc(NC(=S)NNC(=S)Nc2ccc(C)cc2C)cc1	-5	2	57*	-11	7	19
Nc1ncnc2nc[nH]c12	-6	24	8	-8	59*!	4
O=C(O)C1(Nc2ccccc2Cl)CCCC1	93*	3	-15	12	1	10
COc1cc(NS(=O)(=O)c2ccc(C)cc2)c2ncccc2c1	95*	-4	48	68*	-6	74*
Cc1ccc(-n2c3nc(=O)[nH]c(=O)c-3cc3cc([N+](=O)[O-])ccc32)cc1C	-11	-15	-3	74*	3	43
Cc1ccc(C(=O)Nc2nnc(SCC(=O)N3CCCc4ccccc43)s2)cc1	-11	-97*	3	0	51*	32
CCCCCCn1c(=O)n2n(c1=O)C[C@]1(OC(=O)NCc3ccco3)CN(S(=O)(=O)c3ccc(C)cc3)C[C@]1(O)C2	17	11	-9	-6	-7	·
CCOc1ccc(CCNC(=O)COC(=O)c2[nH]c(C)c(C(C)=O)c2C)cc1OCC	-23	1	-15	9	-2	·
Fc1ccc2[nH]c3c(N4CCc5ccccc5C4)ncnc3c2c1	87*	-1	-15	17	·	·
CC(C)c1ccc(NC(=O)CN(C)C2=NS(=O)(=O)c3ccccc32)cc1	1	0	-13	1	-1	·
SMILES	Shn3 3UTR inh	KKLEB tox	CF NFkB block	Peg3 prom inh	LMP1 NFkB inh	MITF TRPM1 inh
Cc1nnc(NC(=O)c2nc(S(=O)(=O)Cc3ccccc3C)ncc2Cl)s1	96*	-92*	99*	106*	81*	80*
O=C(Cn1nnc(-c2ccc(CN3CCOCC3)cc2)n1)Nc1nc(-c2ccccc2)cs1	6	-51*	-24	-38	-3	-5
CCc1nc2c(OCc3ccc(C#N)cc3)cccn2c1N(C)C(=O)c1ccc(C)cc1	12	0	-31	16	·	·
COc1ccc(C(=O)CCS(=O)(=O)c2ccc(C)cc2)cc1OC	-24	8	26	59*	-1	-3
Cc1nc2cc(OC3(C)CCN(Cc4ccc(OC(F)(F)F)cc4)C3)ccc2s1 (centres undefined)	-23	-15	-12	5	·	·
CC1=NN(C(N)=S)C(=O)C1N=Nc1cccc(C(=O)O)c1 (centres undefined)	15	4	0	28	49*	19
CC(C)c1nc(SCC(=O)Nc2cccc(C(F)(F)F)c2)c2c(=O)n(C)c(=O)n(C)c2n1	86*	-3	20	15	16	·
Cc1nn2c(N3CCN(C)CC3)cc(C(C)(C)C)nc2c1-c1ccccc1	17	-20	20	59*	-13	-14
CN(Cc1c(C(=O)N/N=C/c2cccc(O)c2)nnn1-c1nonc1N)C1CCCCC1	-1	2	11	17	1	8
COc1ccc(S(=O)(=O)Nc2cc(S(=O)(=O)N3CCOCC3)ccc2OC)cc1	-26	1	-14	-9	-3	-5
O=C(NC12CC3CC(CC(C3)C1)C2)c1ccc([N+](=O)[O-])o1	-2	-78*	94*	84*	-2	63*
CCN1C(=O)C(CC(=O)NCCc2ccccc2)N(NC(=O)c2ccc(Br)cc2)C1=S (centres undefined)	1	-6	-7	2	5	·
COc1cc2nc(N3CCN(C(=O)C4CCCO4)CC3)nc(N)c2cc1OC (centres undefined)	4	22	6	4	79*!	-21
Cc1ccc(S(=O)(=O)/N=C2\C(=O)c3ccccc3C([O-])=C2n2cc[n+](CCC(C)C)c2)cc1	-3	-3	5	18	-1	69*
O=C(NCc1ccccc1Cl)c1csc(COCCO)n1	-14	1	3	10	·	·
CCOc1ccc(OCC(=O)Nc2nccs2)cc1	8	-9	-2	59*	43*	52
O=C(Nc1ccc(Cl)c(Cl)c1)Nc1ccc(Br)cc1F	18	-64*	71*	-24	7	-5

Source: PubChem
